From PubChem BioAssay
Mtb MbtI inh: inhibitors of Mycobacterium tuberculosis siderophore enzyme MbtI | P9WFX0 | purified MbtI enzyme, fluorescence intensity read-out | inhibition, % (test concentration not listed) | 0.89% of 100,000 active | AID 493033; in the data active = inhibition mostly above about 56%, no sharp cut-off; inactive = mostly below about 77%
PV pol inh: poliovirus RNA polymerase inhibition; poliovirus polymerase elongation, fluorescence polarization; hits give low values; % elongation, % (compound at 16.7 µg/mL); 0.66% of 150,000 active; P03300; in the data active = % elongation below about 90%
Target sequence (P03300 1749-2209 limits assumed): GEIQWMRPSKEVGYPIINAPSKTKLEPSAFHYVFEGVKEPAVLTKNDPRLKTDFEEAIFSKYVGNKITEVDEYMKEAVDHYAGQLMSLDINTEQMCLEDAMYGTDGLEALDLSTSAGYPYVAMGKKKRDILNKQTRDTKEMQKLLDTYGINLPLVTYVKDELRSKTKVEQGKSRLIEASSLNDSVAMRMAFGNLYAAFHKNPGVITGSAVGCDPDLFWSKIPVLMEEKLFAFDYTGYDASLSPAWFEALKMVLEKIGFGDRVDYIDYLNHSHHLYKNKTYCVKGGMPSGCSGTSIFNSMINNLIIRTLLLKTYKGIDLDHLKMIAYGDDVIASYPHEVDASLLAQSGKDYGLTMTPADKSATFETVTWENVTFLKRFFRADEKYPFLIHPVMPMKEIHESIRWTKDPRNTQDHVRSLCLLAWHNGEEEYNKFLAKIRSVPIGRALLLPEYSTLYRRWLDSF
AID504770: growth inhibitors of E. coli YBA685 in a screen for V. cholerae RctB (chromosome II replication) inhibitors | 0.27% of 130,000 active | z-score (no concentration beside the values) | E. coli YBA685 rctB-dependent plasmid, OD600 growth, 3 h; hits give low values; in the data active = z-score below about -2, passing the limit was not always enough
MenB inh: blocks the Mycobacterium tuberculosis MenB enzyme. P9WNP5. MenB enzyme assay, absorbance read-out. inhibition, % (no concentration beside the values). 0.43% of 100,000 active; in the data active = inhibition above about 21%, passing the limit was not always enough
Large screens that a line does not name were inactive. Rows were chosen to be rich in hits. Some 1.5% of all compounds tested hit in one or more screens of this group.

COc1ccc2o/c(=N\O)c(C(N)=O)cc2c1	Mtb MbtI inh 102
NC(=O)c1cccc(N=Cc2ccc3ccccc3c2)c1	none (no result: Mtb MbtI inh)
CCCCCOc1ccc(C(=O)/C=C/C(=O)O)cc1	Mtb MbtI inh 63
CCOC(=O)c1sc(NC(=O)c2ccccc2)c(SC#N)c1C	none (no result: Mtb MbtI inh, PV pol inh, MenB inh)
CC(C)CCNC(=O)C1CCN(Cc2cccc(OCc3ccccc3)c2)CC1	PV pol inh 74 (no result: Mtb MbtI inh)
CC1=CC(=O)C(N(C)C2CCS(=O)(=O)C2)=CC1=O (configuration not stated)	Mtb MbtI inh 100.0
O=C1NC(=O)N(CCc2ccc(F)cc2)C(=O)/C1=C\c1ccc(O)c(O)c1	Mtb MbtI inh 51
C1CCC2(CC1)C1=C(CCCC1)Nc1nnnn12	MenB inh 32.3
O=C(COC(=O)CC1CCCC1)NC1CCCCCC1	none (no result: MenB inh)
Cc1nn(CCCC(=O)NCCc2cccs2)c(=O)c2c1sc1ccccc12	none
O=C(Cn1c(=O)c(CNc2ccccc2)cc2cc3c(cc21)OCCO3)Nc1ccccc1Cl	PV pol inh 51 (no result: Mtb MbtI inh, AID504770, MenB inh)
S=c1nc(Cc2ccc(Cl)cc2)[nH][nH]1	Mtb MbtI inh 97
Cn1ncc(C(C#N)c2nc3ccccc3s2)c(Cl)c1=O (configuration not stated)	Mtb MbtI inh 57
O=C(CSc1nnc(SCC(=O)N2CCCC2)s1)N1CCCC1	Mtb MbtI inh 91.5
COc1nc(C)cc(C)c1C(=O)O	none (no result: Mtb MbtI inh, PV pol inh, MenB inh)
CCn1nnc2cc(C(=O)Nc3ccccc3C(=O)NC3CCCC3)ccc21	none
O=C(Oc1c(Cl)cc(Cl)c2cccnc12)c1ccco1	AID504770 -3.35
Cc1cc(C(=O)Cn2cc(S(=O)(=O)N(C)C)ccc2=O)c(C)n1-c1ccc2c(c1)OCO2	none
Cc1ccc2o/c(=N\O)c(C(N)=O)cc2c1	Mtb MbtI inh 100.3
Cc1cc(C)c(/C=N/NC(N)=O)c(C)c1/C=N/NC(N)=O	AID504770 -3.2
Cc1ccc2oc3c(c(=O)c2c1)C(c1cccs1)N(CCN(C)C)C3=O (configuration not stated)	none
CC1CCc2ccccc2N1S(=O)(=O)c1cccs1 (configuration not stated)	none (no result: PV pol inh, MenB inh)
COc1cccc(N(Cc2nnc3n2CCCCC3)C(=O)Nc2ccccc2)c1	none (no result: Mtb MbtI inh, AID504770, MenB inh)
CCOC(=O)CC(=O)c1ccccc1	MenB inh 34.1
CC(C)(C)NS(=O)(=O)Nc1ccccc1	MenB inh 36
COCc1nnc(NC(=O)C2C(C=C(C)C)C2(C)C)s1 (configuration not stated)	none
CCN(CC)C(=O)COc1ccc2ccc(=O)oc2c1	none
O=C(c1cccs1)c1no[n+]([O-])c1C(=O)c1cccs1	AID504770 -6.55
C/C(=N\NC(=O)c1ccn[nH]1)c1cc(O)ccc1O	Mtb MbtI inh 71
COc1ccc(NC(=S)NCC(c2ccco2)N(C)C)cc1 (configuration not stated)	none
CC1=Nc2ccc(Cl)cc2C(c2ccccc2)N1CC(=O)NN (configuration not stated)	none
Cc1ccc(C2CC(=O)c3cnc(N4CCOCC4)nc3C2)cc1 (configuration not stated)	none (no result: PV pol inh, MenB inh)
CC(C)N(Cc1ccccc1)C(=O)CSc1nnc(-c2ccccc2Br)o1	none
CCN(C(=O)CSc1ncc(-c2ccc(C)cc2)n1C)C1=CCCC1	none
COc1ccc2c(c1)CCc1sc(/N=C/c3ccc(C)cc3)nc1-2	none
Cc1[nH]n(-c2ccc(Br)cc2)c(=O)c1C1=c2ccccc2=NC1=O	Mtb MbtI inh 64.0
CCN(CC)CCNc1nc2c(c(=O)n(C)c(=O)n2C)n1Cc1ccc(F)cc1	none (no result: PV pol inh, MenB inh)
COc1ccccc1-c1nnc(SCC(=O)c2ccc(F)cc2)n1-c1ccccc1	PV pol inh 83.0 (no result: Mtb MbtI inh, AID504770, MenB inh)
CCN1CCOC(CC(=O)Nc2ccccc2C)C1=O (configuration not stated)	Mtb MbtI inh 75
C/C(=N/NC(=O)c1c(N)no[n+]1[O-])c1cccs1	none
CC(C)c1nnc(SCC(=O)Nc2ccc(Cl)cc2)n1N	Mtb MbtI inh 89
O=C(NCCn1cccc1)c1cccc2ccccc12	Mtb MbtI inh 52.8
O=C(NCC1CCCN1S(=O)(=O)c1ccccc1)c1ccccc1 (configuration not stated)	none
COc1ccc(-c2csc(-n3nc(C)cc3C)n2)cc1	none (no result: Mtb MbtI inh, PV pol inh, MenB inh)
COc1cc2c(cc1OC)CN(c1ccc3ccccc3n1)CC2	PV pol inh 89
CC(C)(C)Nc1n[nH]c(=S)s1	Mtb MbtI inh 73, PV pol inh 76
CSc1nc2c3ccccc3n(C(C)=O)c2n1Cc1ccccc1	none
O=S1(=O)CCC(SSC2CCS(=O)(=O)C2)C1 (configuration not stated)	none
COC(=O)c1c(-c2cccs2)csc1NC(=O)c1ccc(C)cc1	PV pol inh 76 (no result: Mtb MbtI inh, AID504770, MenB inh)
N#Cc1cnn(C(N)=S)c1N	none (no result: MenB inh)
CCC(C)n1c(SCC(=O)OC)nnc1-c1cccc(S(=O)(=O)N2CCOCC2)c1 (configuration not stated)	none
N#CC1=C2SCN(C3CCCCC3)CN2C(=O)CC1c1ccc(Br)cc1 (configuration not stated)	none (no result: Mtb MbtI inh, AID504770, MenB inh)
C=CCC(O)(CN)CC=C	MenB inh 32
O=C(NCCSc1ccc(Cl)cc1)Nc1ccccc1	AID504770 -4.5
O=C(NOC(=O)c1cccs1)c1ccccc1	AID504770 -2.6
CC1CCCCC1NC(=O)C1CCCN(c2nc3ccccc3o2)C1 (configuration not stated)	none
O=C(CCCc1c[nH]c2ccccc12)NC1=NCCS1	none
N#Cc1cccc(NC(=O)CSc2ccccc2Cl)c1	none (no result: MenB inh)
OCCNc1ccc(Cl)cc1	none
O=C(NCCc1ccccc1)C1CCN(Cc2cc3ccccc3n2Cc2cccc(Cl)c2)CC1	none (no result: Mtb MbtI inh, AID504770, MenB inh)
Clc1ncnc2sc3c(c12)CCC3	Mtb MbtI inh 88.9
CC1=CC(=O)C(N(C)c2ccccc2)=CC1=O	Mtb MbtI inh 84.6 (no result: MenB inh)
Cc1ccc(S(=O)(=O)N(CC(=O)O)C2CCCCCC2)cc1	none
NC(=O)N1C(=O)C=CC1=O	AID504770 -8.5 (no result: PV pol inh)
O=C(CN1C(=O)CSC1=O)Nc1nccs1	none
CN1c2ccccc2N(Cc2ccccc2)C(=O)C1(C)C	none
CCn1c(COc2cccc(C)c2)nnc1SCC(=O)NC(C)(C)C	MenB inh 41
Cc1ccc(S(=O)(=O)N=C2C=CC(=NS(=O)(=O)N(C)C)C=C2)cc1	none
O=c1[nH]c2ccccc2c(O)c1-c1nc2ccccc2c(=O)[nH]1	MenB inh 43
CCN(CC)Cc1nc2sc(C)c(C)c2c(=S)[nH]1	Mtb MbtI inh 80
CC(=O)Oc1ccc(-c2nc3ccccc3s2)cc1	none
Cc1cc(-c2ccc(S(=O)(=O)NC3CCCc4ccccc43)cc2)on1 (configuration not stated)	none
NC(=O)CN(C1CCCCC1)S(=O)(=O)c1ccc(Br)cc1	MenB inh 41
O=C(NCCCSc1ccccc1)Nc1ccccc1	none
O=C1C=CC(=O)N1c1ccccc1Sc1ccccc1	Mtb MbtI inh 98.7 (no result: MenB inh)
Nc1cc(C(F)(F)F)ccc1-n1cnc2ccccc21	Mtb MbtI inh 90.1 (no result: MenB inh)
CC(SC1CCCCC1)C(=O)Nc1ccc(S(N)(=O)=O)cc1 (configuration not stated)	none
Cc1nn(-c2ccccc2)nc1CNS(=O)(=O)c1cccs1	AID504770 -3.3 (no result: Mtb MbtI inh, PV pol inh, MenB inh)
O=C(NN=C1C2CC3CC(C2)CC1C3)c1ccncc1	none
CC(=O)Nc1scc2c1c(=O)oc1ccccc12	none
CC1Cc2ccccc2N1C(=O)/C=C/c1cccc(F)c1 (configuration not stated)	none
CN(C)C(=O)CSCc1c(Cl)cccc1Cl	PV pol inh 34.0
O=C(Nc1ccccc1)N(Cc1nnc2n1CCCCC2)c1ccc(I)cc1	PV pol inh 90 (no result: Mtb MbtI inh)
Cc1cc(C)n(C(=O)c2ccoc2C)n1	MenB inh 36.0
CN1C(=O)NC(=O)/C(=C\C=C\c2ccccc2)C1=O	Mtb MbtI inh 84.5
